Reference: the supplement of paper PMC11732987, “Enantioselective OTUD7B fragment discovery through chemoproteomics screening and high-throughput optimisation” (Communications Chemistry, 2025)

Legend:
Experiment in all cases: log2 ratio of Biotin-Ahx-Ub-VS probe labelling (fragment/DMSO); higher = less target engagement (more negative = stronger competition), active = hit call of the paper (q ≤ 0.05, log2 ratio ≤ -1)
Conditions in all cases: compound concentration: 200 uM; treatment time: 3 h
USP34 = USP34 (UniProt Q70CQ2)
USP34, sequence (Q70CQ2 whole entry, the tested form may be a part): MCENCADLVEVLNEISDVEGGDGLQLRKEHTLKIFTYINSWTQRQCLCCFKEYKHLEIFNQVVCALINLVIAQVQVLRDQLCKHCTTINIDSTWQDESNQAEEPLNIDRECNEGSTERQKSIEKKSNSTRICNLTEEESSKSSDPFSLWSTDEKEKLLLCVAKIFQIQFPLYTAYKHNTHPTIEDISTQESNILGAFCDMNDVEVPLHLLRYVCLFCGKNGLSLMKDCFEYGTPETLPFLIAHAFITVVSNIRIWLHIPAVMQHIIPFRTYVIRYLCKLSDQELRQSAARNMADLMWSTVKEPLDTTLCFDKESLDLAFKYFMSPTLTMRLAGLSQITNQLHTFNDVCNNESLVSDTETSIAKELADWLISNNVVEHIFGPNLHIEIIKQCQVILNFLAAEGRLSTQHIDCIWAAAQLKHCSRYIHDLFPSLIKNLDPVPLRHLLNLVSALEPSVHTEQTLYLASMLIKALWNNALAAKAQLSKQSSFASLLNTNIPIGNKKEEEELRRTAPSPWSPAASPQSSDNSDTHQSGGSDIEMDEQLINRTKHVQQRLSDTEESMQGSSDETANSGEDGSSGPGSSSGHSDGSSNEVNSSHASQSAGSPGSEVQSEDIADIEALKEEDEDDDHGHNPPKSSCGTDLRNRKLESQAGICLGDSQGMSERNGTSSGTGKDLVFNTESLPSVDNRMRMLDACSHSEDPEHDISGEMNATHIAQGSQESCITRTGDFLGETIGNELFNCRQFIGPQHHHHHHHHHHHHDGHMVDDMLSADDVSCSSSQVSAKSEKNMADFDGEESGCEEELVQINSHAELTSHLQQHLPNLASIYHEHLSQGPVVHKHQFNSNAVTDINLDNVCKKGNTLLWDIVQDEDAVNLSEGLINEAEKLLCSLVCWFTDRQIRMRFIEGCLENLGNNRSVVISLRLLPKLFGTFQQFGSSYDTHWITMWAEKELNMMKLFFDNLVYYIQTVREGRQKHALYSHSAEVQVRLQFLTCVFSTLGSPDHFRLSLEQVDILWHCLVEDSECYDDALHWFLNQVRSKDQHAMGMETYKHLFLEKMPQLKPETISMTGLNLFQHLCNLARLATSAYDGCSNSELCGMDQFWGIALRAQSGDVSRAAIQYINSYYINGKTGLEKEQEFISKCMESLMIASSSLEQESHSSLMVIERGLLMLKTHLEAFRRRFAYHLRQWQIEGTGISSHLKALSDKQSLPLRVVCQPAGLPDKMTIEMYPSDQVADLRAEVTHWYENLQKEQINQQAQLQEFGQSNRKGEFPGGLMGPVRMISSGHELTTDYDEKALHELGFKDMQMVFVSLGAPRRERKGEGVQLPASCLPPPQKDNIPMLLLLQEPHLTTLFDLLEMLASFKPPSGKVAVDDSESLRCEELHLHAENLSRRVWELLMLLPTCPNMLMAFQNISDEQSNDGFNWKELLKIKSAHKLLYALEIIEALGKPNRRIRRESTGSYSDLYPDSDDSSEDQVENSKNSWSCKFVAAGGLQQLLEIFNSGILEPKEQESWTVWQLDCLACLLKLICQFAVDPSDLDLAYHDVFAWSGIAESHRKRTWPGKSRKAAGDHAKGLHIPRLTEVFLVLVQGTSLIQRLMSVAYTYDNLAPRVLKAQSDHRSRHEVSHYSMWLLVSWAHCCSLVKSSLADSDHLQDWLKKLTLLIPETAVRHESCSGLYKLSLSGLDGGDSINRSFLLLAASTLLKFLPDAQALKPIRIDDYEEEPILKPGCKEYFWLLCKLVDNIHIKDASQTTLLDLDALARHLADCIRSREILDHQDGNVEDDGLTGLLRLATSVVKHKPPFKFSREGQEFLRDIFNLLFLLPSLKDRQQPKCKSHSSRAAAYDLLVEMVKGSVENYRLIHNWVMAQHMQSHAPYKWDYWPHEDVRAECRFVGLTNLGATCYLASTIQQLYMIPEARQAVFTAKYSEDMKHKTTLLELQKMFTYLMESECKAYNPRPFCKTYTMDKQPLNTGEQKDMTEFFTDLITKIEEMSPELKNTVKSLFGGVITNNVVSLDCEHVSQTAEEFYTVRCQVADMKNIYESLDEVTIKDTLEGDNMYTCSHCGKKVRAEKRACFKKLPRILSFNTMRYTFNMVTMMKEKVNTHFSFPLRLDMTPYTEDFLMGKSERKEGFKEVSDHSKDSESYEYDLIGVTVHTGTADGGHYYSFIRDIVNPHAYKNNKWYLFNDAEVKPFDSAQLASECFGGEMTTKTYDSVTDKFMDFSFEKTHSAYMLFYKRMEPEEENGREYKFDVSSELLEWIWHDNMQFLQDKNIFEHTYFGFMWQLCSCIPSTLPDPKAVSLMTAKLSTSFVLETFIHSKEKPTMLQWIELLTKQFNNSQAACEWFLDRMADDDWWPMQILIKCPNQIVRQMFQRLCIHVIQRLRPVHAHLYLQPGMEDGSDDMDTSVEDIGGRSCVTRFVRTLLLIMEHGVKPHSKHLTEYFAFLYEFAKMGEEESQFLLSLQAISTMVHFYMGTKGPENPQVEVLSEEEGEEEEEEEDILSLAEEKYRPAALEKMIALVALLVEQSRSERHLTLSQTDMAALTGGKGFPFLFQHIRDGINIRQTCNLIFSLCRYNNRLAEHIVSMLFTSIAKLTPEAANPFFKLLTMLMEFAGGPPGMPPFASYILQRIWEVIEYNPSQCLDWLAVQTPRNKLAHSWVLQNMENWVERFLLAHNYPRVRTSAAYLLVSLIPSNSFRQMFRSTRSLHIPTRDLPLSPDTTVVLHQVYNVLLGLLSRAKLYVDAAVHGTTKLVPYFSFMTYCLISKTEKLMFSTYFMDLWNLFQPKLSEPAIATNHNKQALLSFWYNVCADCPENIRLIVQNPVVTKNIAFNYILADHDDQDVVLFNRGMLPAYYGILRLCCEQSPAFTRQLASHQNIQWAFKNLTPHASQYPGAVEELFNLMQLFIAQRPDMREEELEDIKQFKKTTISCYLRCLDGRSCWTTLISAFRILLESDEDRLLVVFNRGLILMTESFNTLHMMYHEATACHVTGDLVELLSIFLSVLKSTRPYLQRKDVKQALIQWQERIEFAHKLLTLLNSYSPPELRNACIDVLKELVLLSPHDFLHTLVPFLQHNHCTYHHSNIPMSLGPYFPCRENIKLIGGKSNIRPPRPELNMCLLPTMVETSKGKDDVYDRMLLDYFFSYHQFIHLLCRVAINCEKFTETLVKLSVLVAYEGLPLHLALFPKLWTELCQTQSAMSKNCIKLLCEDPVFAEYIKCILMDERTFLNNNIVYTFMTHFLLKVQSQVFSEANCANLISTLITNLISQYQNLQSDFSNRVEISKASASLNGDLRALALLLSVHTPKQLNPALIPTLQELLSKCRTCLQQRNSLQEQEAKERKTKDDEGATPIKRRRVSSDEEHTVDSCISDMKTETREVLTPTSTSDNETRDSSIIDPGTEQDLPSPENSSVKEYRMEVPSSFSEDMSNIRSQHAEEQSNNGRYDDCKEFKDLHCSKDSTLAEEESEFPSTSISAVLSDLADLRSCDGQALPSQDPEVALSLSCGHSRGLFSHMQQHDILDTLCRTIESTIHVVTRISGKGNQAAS
Procedure, shortened: (§1)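 Each value is an average log2 ratio of fragment to vehicle, tested by unpaired t-test. The underlying Spectronaut label-free quantities were global-median-normalised, and only proteins with ≥2 unique peptides were included. Triplicate HEK293T lysate samples (495 µg) were exposed to fragment at 200 µM or vehicle for 3 h, then to Biotin-Ahx-Ub-VS at 0.5 µM final for 1 h, before NeutrAvidin enrichment of labelled DUBs, LysC and trypsin digestion, and diaPASEF LC-MS/MS.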

USP36 = target: T1, USP36 (UniProt Q9P275)
T1 sequence (whole entry): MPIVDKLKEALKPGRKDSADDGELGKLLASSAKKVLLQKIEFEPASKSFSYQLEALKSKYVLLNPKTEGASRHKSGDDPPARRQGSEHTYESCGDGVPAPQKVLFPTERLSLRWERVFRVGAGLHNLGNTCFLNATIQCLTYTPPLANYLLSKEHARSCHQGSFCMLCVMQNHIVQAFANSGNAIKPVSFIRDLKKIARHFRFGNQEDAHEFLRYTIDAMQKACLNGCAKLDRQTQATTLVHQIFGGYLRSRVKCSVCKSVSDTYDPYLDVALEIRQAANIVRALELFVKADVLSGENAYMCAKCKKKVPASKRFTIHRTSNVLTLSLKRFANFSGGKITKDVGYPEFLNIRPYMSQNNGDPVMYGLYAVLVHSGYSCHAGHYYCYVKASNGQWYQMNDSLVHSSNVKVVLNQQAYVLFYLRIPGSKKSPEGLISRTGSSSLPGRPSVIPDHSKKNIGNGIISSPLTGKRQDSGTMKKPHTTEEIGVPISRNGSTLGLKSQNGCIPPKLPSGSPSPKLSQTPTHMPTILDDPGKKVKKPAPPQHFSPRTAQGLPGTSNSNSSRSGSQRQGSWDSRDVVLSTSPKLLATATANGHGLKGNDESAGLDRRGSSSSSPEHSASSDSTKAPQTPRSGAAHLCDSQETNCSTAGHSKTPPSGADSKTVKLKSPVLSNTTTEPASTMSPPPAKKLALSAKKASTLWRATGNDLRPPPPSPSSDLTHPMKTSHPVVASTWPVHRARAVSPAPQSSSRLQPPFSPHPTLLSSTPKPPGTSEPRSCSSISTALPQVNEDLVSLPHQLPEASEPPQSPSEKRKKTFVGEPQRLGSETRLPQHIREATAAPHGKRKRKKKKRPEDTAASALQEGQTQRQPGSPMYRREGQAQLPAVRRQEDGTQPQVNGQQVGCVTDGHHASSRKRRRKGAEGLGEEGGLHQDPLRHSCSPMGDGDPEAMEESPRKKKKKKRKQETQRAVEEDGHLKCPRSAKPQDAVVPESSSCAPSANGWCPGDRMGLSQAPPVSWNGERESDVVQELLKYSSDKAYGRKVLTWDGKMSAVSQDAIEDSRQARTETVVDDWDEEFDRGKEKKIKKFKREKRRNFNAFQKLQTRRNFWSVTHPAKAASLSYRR
Procedure, shortened: as §1

USP38 = target: T2, USP38 (UniProt Q8NB14)
T2 sequence (whole entry): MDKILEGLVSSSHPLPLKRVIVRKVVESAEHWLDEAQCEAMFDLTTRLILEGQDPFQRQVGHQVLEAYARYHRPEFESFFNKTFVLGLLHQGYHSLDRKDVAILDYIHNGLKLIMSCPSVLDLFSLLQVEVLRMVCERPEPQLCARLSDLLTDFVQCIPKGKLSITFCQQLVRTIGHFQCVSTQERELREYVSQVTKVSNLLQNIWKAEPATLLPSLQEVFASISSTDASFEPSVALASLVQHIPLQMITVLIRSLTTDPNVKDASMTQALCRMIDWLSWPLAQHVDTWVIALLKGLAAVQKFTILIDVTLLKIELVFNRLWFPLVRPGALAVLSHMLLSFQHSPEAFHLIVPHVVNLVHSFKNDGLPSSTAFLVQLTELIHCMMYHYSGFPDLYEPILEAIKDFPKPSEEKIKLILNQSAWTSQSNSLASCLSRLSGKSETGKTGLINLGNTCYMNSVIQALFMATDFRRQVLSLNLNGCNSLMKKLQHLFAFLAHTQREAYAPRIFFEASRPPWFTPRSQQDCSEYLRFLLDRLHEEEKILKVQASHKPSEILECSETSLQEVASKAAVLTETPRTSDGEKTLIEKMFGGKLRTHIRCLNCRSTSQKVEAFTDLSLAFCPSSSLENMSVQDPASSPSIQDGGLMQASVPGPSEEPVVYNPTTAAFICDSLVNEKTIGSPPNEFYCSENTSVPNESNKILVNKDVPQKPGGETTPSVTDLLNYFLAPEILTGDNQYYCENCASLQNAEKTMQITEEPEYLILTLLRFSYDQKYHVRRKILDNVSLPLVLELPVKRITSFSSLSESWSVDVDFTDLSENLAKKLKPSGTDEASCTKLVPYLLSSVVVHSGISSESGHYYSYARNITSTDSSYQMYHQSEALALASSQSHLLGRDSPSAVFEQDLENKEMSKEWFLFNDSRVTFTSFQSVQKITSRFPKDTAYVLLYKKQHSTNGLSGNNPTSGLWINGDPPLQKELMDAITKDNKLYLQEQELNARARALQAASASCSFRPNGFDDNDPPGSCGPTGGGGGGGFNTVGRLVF
Procedure, shortened: as §1

USP39 = target: T3, USP39 (UniProt Q53GS9)
T3 sequence (whole entry): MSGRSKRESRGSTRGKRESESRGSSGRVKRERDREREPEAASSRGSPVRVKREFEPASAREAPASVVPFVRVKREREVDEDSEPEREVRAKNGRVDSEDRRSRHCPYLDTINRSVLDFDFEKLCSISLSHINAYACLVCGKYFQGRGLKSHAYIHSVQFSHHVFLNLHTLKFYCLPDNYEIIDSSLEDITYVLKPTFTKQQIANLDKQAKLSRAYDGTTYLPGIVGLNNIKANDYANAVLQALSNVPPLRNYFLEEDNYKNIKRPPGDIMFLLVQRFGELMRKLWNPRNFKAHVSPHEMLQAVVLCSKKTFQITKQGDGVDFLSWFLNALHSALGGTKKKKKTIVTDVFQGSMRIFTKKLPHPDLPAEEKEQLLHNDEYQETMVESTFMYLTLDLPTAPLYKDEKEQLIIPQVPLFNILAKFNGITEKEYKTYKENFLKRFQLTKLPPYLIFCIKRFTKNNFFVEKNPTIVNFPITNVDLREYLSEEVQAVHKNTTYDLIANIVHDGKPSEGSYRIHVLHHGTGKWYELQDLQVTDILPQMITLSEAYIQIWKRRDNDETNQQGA
Procedure, shortened: as §1

USP4 = target: T4, USP4 (UniProt Q13107)
T4 sequence (whole entry): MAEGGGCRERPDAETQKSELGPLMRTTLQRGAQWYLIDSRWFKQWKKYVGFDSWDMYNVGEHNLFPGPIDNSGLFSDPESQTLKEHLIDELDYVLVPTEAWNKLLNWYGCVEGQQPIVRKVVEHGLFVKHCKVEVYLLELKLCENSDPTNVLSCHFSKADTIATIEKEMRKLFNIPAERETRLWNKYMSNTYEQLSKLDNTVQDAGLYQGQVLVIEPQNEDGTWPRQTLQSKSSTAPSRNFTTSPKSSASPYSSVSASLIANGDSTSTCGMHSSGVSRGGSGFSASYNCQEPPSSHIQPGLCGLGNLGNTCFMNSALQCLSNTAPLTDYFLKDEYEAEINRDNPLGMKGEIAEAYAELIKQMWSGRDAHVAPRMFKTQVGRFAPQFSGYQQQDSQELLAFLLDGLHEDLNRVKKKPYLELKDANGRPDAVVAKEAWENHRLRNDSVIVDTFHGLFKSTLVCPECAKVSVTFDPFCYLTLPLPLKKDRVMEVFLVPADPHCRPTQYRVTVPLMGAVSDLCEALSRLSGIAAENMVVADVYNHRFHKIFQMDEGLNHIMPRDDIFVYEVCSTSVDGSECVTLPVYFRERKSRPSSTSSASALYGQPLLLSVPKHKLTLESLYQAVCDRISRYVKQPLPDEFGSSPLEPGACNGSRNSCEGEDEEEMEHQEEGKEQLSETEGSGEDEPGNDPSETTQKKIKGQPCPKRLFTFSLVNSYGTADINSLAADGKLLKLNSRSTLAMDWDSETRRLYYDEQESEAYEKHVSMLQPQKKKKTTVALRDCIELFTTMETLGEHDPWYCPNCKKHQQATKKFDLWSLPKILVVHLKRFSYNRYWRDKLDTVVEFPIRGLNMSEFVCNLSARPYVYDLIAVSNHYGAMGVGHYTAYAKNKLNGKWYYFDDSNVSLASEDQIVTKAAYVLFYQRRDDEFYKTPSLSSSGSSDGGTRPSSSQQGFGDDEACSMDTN
Procedure, shortened: as §1

Measured: log2 ratio of Biotin-Ahx-Ub-VS probe labelling

Cc1nnc(C(NC(=O)CCl)c2ccccc2)n1C (stereo not given)
inactive: USP34 0.334 | USP36 0.114 | USP38 0.538 | USP39 0.132 | USP4 0.55
